# Screens as filed in PubChem BioAssay.
# This is a sample that favours compounds with a hit; in the whole collection about 2.1% have one here.
# PrPC surface inh: inhibitors of human cell surface prion protein PrPC, primary screen, cell-based, TR-FRET; Major prion protein (Homo sapiens), P04156; TR-FRET read-out; inhibition, % at 13.8 µM; actives 0.43% (n = 370,000); in the data active = inhibition above about 24%; also: 0% = median of the test wells and 100% = reference compound wells
# MazF activator: activators of E. coli MazEF toxin-antitoxin RNase, primary screen, biochemical, fluorescence, uHTS; Endoribonuclease toxin MazF (Escherichia coli (strain K12)), P0AE70; FAM/BHQ RNA-DNA oligo cleavage fluorescence, 5 h; activation, % at 20 µM; actives 0.32% (n = 350,000); in the data active = activation above about 50%
# Target sequence (P0AE70 whole entry, looked up): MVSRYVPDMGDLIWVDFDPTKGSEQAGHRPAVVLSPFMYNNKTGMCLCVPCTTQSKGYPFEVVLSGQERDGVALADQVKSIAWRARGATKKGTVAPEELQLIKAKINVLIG
# PfHsp40 yeast: rescue of yeast from PfHsp40 toxicity, primary screen, S. cerevisiae, ATP luminescence | S. cerevisiae expressing PfHsp40, growth rescue | growth rescue, % at 12.5 µM | actives 0.68% (n = 340,000); in the data active = growth rescue above about 28%, passing the limit was not always enough; inconclusive = no clear call, values can overlap the other calls;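 also: yeast W303a lacking pdr1 and pdr3 grown in galactose medium; growth measured after three days at 30 °C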
# DUSP3 inh: VHR1 phosphatase inhibitors, primary screen, biochemical, absorbance, uHTS | Dual specificity protein phosphatase 3 (Homo sapiens), P51452 | recombinant VHR phosphatase, pNPP absorbance | inhibition, % at 13.3 µM | actives 0.52% (n = 290,000); in the data active = inhibition above about 50%
# Target sequence (P51452 whole entry, looked up): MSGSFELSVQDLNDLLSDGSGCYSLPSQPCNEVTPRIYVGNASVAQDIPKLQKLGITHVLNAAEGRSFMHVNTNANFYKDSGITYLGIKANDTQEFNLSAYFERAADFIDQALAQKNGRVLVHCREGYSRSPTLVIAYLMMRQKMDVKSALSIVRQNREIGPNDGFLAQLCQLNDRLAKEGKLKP
# BJeLR viability: MLPCN primary cell-based screen for lethality selective to Ras in HRASV12 cells; BJeLR (HRASV12) viability, CellTiter-Glo ATP luminescence, 48 h; inhibition, % (no concentration beside the values); actives 0.17% (n = 300,000); in the data active = inhibition above about 50%; inconclusive = no clear call, values can overlap the other calls
# PrP 5UTR inh: inhibition of PrP 5' UTR reporter expression. inhibition, % (concentration not given with the values). cell-based PrP 5' UTR mRNA reporter, plate reader. AID 488862, 2010. actives 0.35% (n = 340,000); in the data active = inhibition above about 52%; also: 0 = median of the neutral control wells
# Starred values were filed as active, the others as inactive; ? = inconclusive; / = no result shown.
SMILES,PrPC surface inh,MazF activator,PfHsp40 yeast,DUSP3 inh,BJeLR viability,PrP 5UTR inh
C=C1[C@@H]2CC[C@H]3[C@]4(C)[C@@H](O)CC[C@@](C)(C(=O)OC)[C@H]4C[C@H](O)[C@]3(C2)[C@H]1O,-2.5,/,/,/,/,/
CCC(C)c1ccc(NC(=S)NCc2ccccc2OC)cc1 (configuration not stated),2.9,7.9,83.5*,0.8,0.7,-14.8
CN1CCN(c2ccc(C(CC(N)=O)NC(=O)c3ccccc3)cc2[N+](=O)[O-])CC1 (configuration not stated),-0.1,3.8,37.0*,1.6,-4.1,-1.1
O=C(O)CN1C(=O)/C(=C\c2ccc(OC(=O)c3ccco3)cc2)SC1=S,-22.3,6.8,0.4,-11.4,-0.7,-7.2
O=C(O)CN1C(=O)/C(=C\c2cn(CC(=O)N3CCOCC3)c3ccccc23)SC1=S,-0.1,191.0*,-0.3,-7.4,-4.3,8.2
Cc1ccccc1CS(=O)(=O)Cc1ccc(C(=O)N2CCC3(CC2)OCCO3)o1,2.4,2.4,-0.3,50.8*,-1.0,-4.1
CC(C(=O)Nc1ccccc1Br)c1ccc([N+](=O)[O-])cc1 (configuration not stated),-10.3,-15.9,0.0,4.6,0.8,2.6
CCC1(C(=O)NC(=Nc2ccccc2)Nc2ccccc2)CCOC1=O (configuration not stated),2.7,-2.1,-0.3,/,/,-13.1
O=C1Nc2ccccc2Oc2cc([N+](=O)[O-])cc(Oc3ccccc3)c21,5.9,53.2*,-0.1,-14.2,3.6,-16.3
COC(=O)C1Cc2ccccc2CN1C(=O)CCl (configuration not stated),-9.6,5.6,41.1*,16.6,-10.1,-3.3
CCCCCCCCOC(=O)C1=C(C)Nc2nnnn2C1c1cccs1 (configuration not stated),0.8,-14.3,76.1*,-17.1,1.3,-19.8
O=C(O)c1ccc(N=C2NC(=O)C(CO)(CO)S2)cc1,3.9,2.7,-0.6,-3.8,-14.6,-38.7
CCCCC(=O)NC(c1cccc([N+](=O)[O-])c1)c1ccc2cccnc2c1O (configuration not stated),8.9,9.2,105.2*,/,/,28.6
Cc1cc(=O)oc2cc(OC(C)C(=O)NCCCn3ccnc3)ccc12 (configuration not stated),-0.1,0.8,95.2*,17.8,-1.2,-0.8
CCOC(=O)C1Oc2ccccc2C(c2cccc3ccccc23)=C1C(=O)OC (configuration not stated),4.6,146.3*,0.3,/,/,-20.0
N#CC1(C#N)CC(C=O)=C(N)C1(C#N)CC(=O)c1ccc(F)cc1 (configuration not stated),-2.8,153.7*,-1.8,21.3,2.9,-10.8
Cc1c(C)n(C)c2ccc(C(=O)NCCCN3CCCCC3C)cc12 (configuration not stated),-4.0,6.7,-0.7,77.6,3.0,-11.5
COc1ccccc1/C=C1/SC(=S)N(CCC(=O)Nc2cccnc2)C1=O,-1.5,435.4*,-0.2,5.4,10.5,-16.3
O=C(O)CN1C(=O)/C(=C/c2ccc(SCc3ccccc3)o2)SC1=S,0.2,123.0*,6.9,48.4,/,-9.0
COc1ccc([C@H]2C[C@H](O)[C@@H](n3cc(COC(=O)c4ccccc4)nn3)CN2C(=O)C2CCCCC2)cc1,-4.9,0.5,/,/,/,/
Cc1ccc(/C(O)=C2/C(=O)C(=O)N(c3ccccn3)C2c2ccc(F)cc2)cc1 (configuration not stated),10.5,3.2,-0.1,26.2,-2.5,-30.9
O=C(NCCCNc1ccc(C(F)(F)F)cc1[N+](=O)[O-])c1ccc(Cl)cc1,1.5,11.6,470.6*,9.9,1.3,-21.9
O=C(Nc1nccs1)c1c(O)c2cccc3c2n(c1=O)CCC3,0.9,/,/,55.6*,-0.2,/
COC(=O)[C@]12C[C@H](CC(=O)NCCc3ccccc3OC)C(=O)N(CCc3ccc(OC)c(OC)c3)C1=C[C@H](C1CCCC1)O[C@@H]2C,-7.8,/,/,/,/,/
O=[N+]([O-])c1ccc(NN=Cc2cccc3ccccc23)nc1,0.0,122.9*,-0.1,/,/,-35.9
SMILES,PrPC surface inh,MazF activator,PfHsp40 yeast,DUSP3 inh,BJeLR viability,PrP 5UTR inh
O=C(Nc1ccc2nc(-c3ccco3)c(-c3ccco3)nc2c1)N1CCCCCC1,/,-2.3,/,16.8,12.1,/
CCCCNc1nnc(SCC(=O)c2c(N)n(CCC)c(=O)[nH]c2=O)s1,7.2,7.4,0.1,/,/,-15.0
Cc1cnc(NC(=O)c2cc3c(s2)CCCC3)s1,8.5,6.9,-0.8,30.5,6.5,47.0
CCCCN(C(=O)c1ccc(NC2CC2)c([N+](=O)[O-])c1)c1c(N)n(CCCC)c(=O)[nH]c1=O,-20.0,5.2,1.0,/,/,-13.7
CC(C)c1ccc(C2C3=C(COC3=O)Nc3cc4c(cc32)OCO4)cc1 (configuration not stated),16.6,12.5,0.0,13.4,58.1*,50.9
CCC(C(=O)NCCCN1CC(C)CC(C)C1)n1ncn2c(cc3occc32)c1=O (configuration not stated),-4.7,8.3,-0.9,57.7*,4.6,-6.7
COc1ccc(Cn2c(-c3ccc(OC)cc3)nc3c(c(=O)c4ccccc4n3C)c2=O)cc1,/,/,/,37.3,5.1,/
CCOC(=O)C1CCCN(C(=O)c2ccc(F)c(Cl)c2)CC1 (configuration not stated),-1.9,/,/,/,/,/
C=C1C(=O)[C@@]23[C@H](O)C[C@@H]4C(C)(C)CC[C@H](O)[C@@]4(C)[C@@H]2CC[C@@H]1[C@H]3O,70.9*,-2.4,-0.3,16.3,14.4,0.7
CCC(C)[C@H](NC(=O)N1CCn2c1nc1ccccc12)C(=O)NCc1ccccc1 (some centres not stated),1.9,14.6,-0.9,50.2*,-0.3,-2.6
Cc1ccc(C(=O)NC(C)C2CC3CCC2C3)cc1 (configuration not stated),6.7,9.1,/,/,-5.2,/
COc1ccc(NC(=O)c2cc([N+](=O)[O-])ccc2O)cc1,-7.6,5.3,-2.6,34.0,50.2,86.8*
CNC(C)c1cc(OC)ccc1OC (configuration not stated),2.6,9.7,45.4*,39.1,-6.1,-28.3
CCN1C(=O)/C(=C/N(C)C)c2ccccc21,4.3,11.8,0.4,15.3,-5.3,2.3
Cc1ccc(C2NC(=O)Cc3ccccc32)cc1 (configuration not stated),1.7,247.2*,-0.8,14.5,-0.3,-44.0
COc1ccc(F)cc1-c1cc(C(=O)NCc2cccc(Cl)c2)[nH]n1,6.2,/,/,/,/,/
COc1cc(OC)cc(C(=O)N2CCN(C(=O)c3cccs3)CC2)c1,-9.4,11.1,-0.3,57.6*,-2.5,-18.0
CCN1CCCC1CNC(=O)c1cc([N+](=O)[O-])c(N(C)C)cc1OC (configuration not stated),-11.5,9.7,-0.2,57.0*,-1.3,-18.1
O=C(Nc1ccccc1Cl)C1CCCN(c2ncnc3c2nc2n3CCCCC2)C1 (configuration not stated),-0.8,-4.7,-0.6,-7.2,1.1,-14.5
OC[C@@H]1[C@@H](c2ccccc2)C(c2cccc(Cl)c2)=NN1c1ccccc1,10.8,-0.8,3.5,/,/,-4.6
Cc1c(NC(=O)COC(=O)c2ccccc2O)c(=O)n(-c2ccccc2)n1C,4.5,0.7,/,/,/,/
COCCNc1nc(N)c([N+](=O)[O-])c(NC2CCCCC2)n1,6.5,3.8,10.1,/,-2.7,-2.1
